Results reported in PubChem BioAssay (NCI).
Where “and” joins values, the source holds several entries; their conditions need not be identical. Equal entries are not always repeated. About 83,000 compounds went through this panel and 20% of them were active in at least one assay; those are over-represented in the sample as a whole.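 Treatment: one concentration, 48 hours, 96-well format. Scoring: percent growth, with anything below 10 considered active.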 Calls of active or inactive are those of the source.

How the values were obtained:
Assay in all cases: NCI-60 one-dose screen, 48 h (100 = growth as untreated, 0 = no growth, -100 = all killed)
SR leukemia = test system: SR leukemia
RPMI-8226 leukemia = test system: RPMI-8226 leukemia
OVCAR-8 ovarian = test system: OVCAR-8 ovarian
OVCAR-5 ovarian = test system: OVCAR-5 ovarian
OVCAR-4 ovarian = test system: OVCAR-4 ovarian
SK-OV-3 ovarian = test system: SK-OV-3 ovarian
IGROV1 ovarian = test system: IGROV1 ovarian
OVCAR-3 ovarian = test system: OVCAR-3 ovarian
NCI/ADR-RES ovarian = test system: NCI/ADR-RES ovarian
HS 578T breast = test system: HS 578T breast

Measured: growth

CNC(=O)c1cc(Oc2ccc(CC(=O)Nc3cc(C(C)(C)C)nn3C)cc2)ccn1
inactive: SR leukemia; 1 µM 82.7% | SR leukemia; 30 µM 48.9% | RPMI-8226 leukemia; 1 µM 46.2% | RPMI-8226 leukemia; 10 µM 62.6% | OVCAR-8 ovarian; 1 µM 72.5% | OVCAR-8 ovarian; 10 µM 71.8% | OVCAR-8 ovarian; 30 µM 70.6% | OVCAR-5 ovarian; 1 µM 104% | OVCAR-5 ovarian; 10 µM 116% | OVCAR-5 ovarian; 30 µM 98.9% | OVCAR-4 ovarian; 1 µM 58.7% | OVCAR-4 ovarian; 10 µM 44.7% | OVCAR-4 ovarian; 30 µM 83.4% | SK-OV-3 ovarian; 10 µM 71.8% | SK-OV-3 ovarian; 30 µM 94.4% | IGROV1 ovarian; 1 µM 75.1% | IGROV1 ovarian; 10 µM 85.6% | IGROV1 ovarian; 30 µM 90.5% | OVCAR-3 ovarian; 1 µM 81.9% | OVCAR-3 ovarian; 10 µM 69.6% | OVCAR-3 ovarian; 30 µM 109% | NCI/ADR-RES ovarian; 1 µM 85.3% | NCI/ADR-RES ovarian; 10 µM 76% | NCI/ADR-RES ovarian; 30 µM 53.7%

NC(=S)NN=C1CCC(C2CCCCC2)CC1 (stereo not drawn)
inactive: SR leukemia; 10 µM unless noted 125% | RPMI-8226 leukemia; 10 µM unless noted 67.1% and 74.9% | OVCAR-8 ovarian; 10 µM unless noted 100% and 98.8% | OVCAR-5 ovarian; 10 µM unless noted 110% and 93.3% | OVCAR-4 ovarian; 10 µM unless noted 33.8% | SK-OV-3 ovarian; 10 µM unless noted 100% and 101% | IGROV1 ovarian; 10 µM unless noted 98.2% and 89.4% | OVCAR-3 ovarian; 10 µM unless noted 83.9% and 85.7% | HS 578T breast; 10 µM unless noted 79.3% and 109% | NCI/ADR-RES ovarian; 10 µM unless noted 96.8% and 102%

Cc1[nH]c(-c2nc3ccccc3[nH]2)c(C)c1C(=O)NC(C)C1CCCCC1 (stereo not drawn)
inactive: SR leukemia; 10 µM 69% | OVCAR-8 ovarian; 10 µM 96.9% | OVCAR-5 ovarian; 10 µM 94% | OVCAR-4 ovarian; 10 µM 92.1% | IGROV1 ovarian; 10 µM 90.9% | OVCAR-3 ovarian; 10 µM 90% | HS 578T breast; 10 µM 82.8% | NCI/ADR-RES ovarian; 10 µM 85.5%
active: SR leukemia; 100 µM -44.3% | RPMI-8226 leukemia; 10 µM unless noted -65.3% [100 µM] | OVCAR-8 ovarian; 100 µM -61.5% | OVCAR-5 ovarian; 100 µM -95.4% | OVCAR-4 ovarian; 100 µM -84.1% | SK-OV-3 ovarian; 10 µM unless noted -77.6% [100 µM] | IGROV1 ovarian; 100 µM -67.8% | OVCAR-3 ovarian; 100 µM -86.9% | HS 578T breast; 100 µM -39% | NCI/ADR-RES ovarian; 100 µM -79.7%

CC1(c2ccc3ccccc3c2)CCC(=O)O1 (stereo not drawn)
inactive: SR leukemia; 10 µM unless noted 92.2% | RPMI-8226 leukemia; 10 µM unless noted 109% | OVCAR-8 ovarian; 10 µM unless noted 101% | OVCAR-5 ovarian; 10 µM unless noted 102% | OVCAR-4 ovarian; 10 µM unless noted 110% | SK-OV-3 ovarian; 10 µM unless noted 95.3% | IGROV1 ovarian; 10 µM unless noted 102% | OVCAR-3 ovarian; 10 µM unless noted 105% | HS 578T breast; 10 µM unless noted 125% | NCI/ADR-RES ovarian; 10 µM unless noted 105%

COc1ccc(Cl)cc1C(=O)NCCc1ccc(S(=O)(=O)NC(=O)NC2CCCCC2)cc1
inactive: SR leukemia; 10 µM 105% and 90% | SR leukemia; 100 µM 61.3% | RPMI-8226 leukemia; 10 µM unless noted 104% and 99.5% | OVCAR-5 ovarian; 10 µM 111% and 112% | OVCAR-5 ovarian; 100 µM 101% | OVCAR-4 ovarian; 10 µM 117% and 103% | OVCAR-4 ovarian; 100 µM 58.7% | SK-OV-3 ovarian; 10 µM unless noted 103% and 96.1% | IGROV1 ovarian; 10 µM 119% and 99.4% | IGROV1 ovarian; 100 µM 69.2% | OVCAR-3 ovarian; 10 µM 112% and 121% | OVCAR-3 ovarian; 100 µM 66.1% | HS 578T breast; 10 µM 94.7% and 110% | HS 578T breast; 100 µM 54.8% | NCI/ADR-RES ovarian; 10 µM 103% and 107% | NCI/ADR-RES ovarian; 100 µM 76.6%

COC(=O)c1nc(N)nc(C(=O)OC)c1C(=O)c1ccc(OC)cc1
inactive: SR leukemia; 10 µM unless noted 90.2% and 22.8% | RPMI-8226 leukemia; 10 µM unless noted 107% and 32.6% | OVCAR-8 ovarian; 10 µM unless noted 105% and 55.1% | OVCAR-5 ovarian; 10 µM unless noted 121% and 87.5% | OVCAR-4 ovarian; 10 µM unless noted 105% and 37.6% | SK-OV-3 ovarian; 10 µM unless noted 106% and 83.3% | IGROV1 ovarian; 10 µM unless noted 106% and 66.6% | OVCAR-3 ovarian; 10 µM unless noted 117% and 70.1% | HS 578T breast; 10 µM unless noted 105% and 81.2% | NCI/ADR-RES ovarian; 10 µM unless noted 105% and 37.4%

O=C(O)CCCCc1ccc([N+](=O)[O-])cc1
inactive: SR leukemia; 10 µM unless noted 105% and 89.5% | RPMI-8226 leukemia; 10 µM unless noted 95.4% and 87.7% | OVCAR-8 ovarian; 10 µM unless noted 114% and 102% | OVCAR-5 ovarian; 10 µM unless noted 116% and 89.9% | OVCAR-4 ovarian; 10 µM unless noted 101% and 106% | SK-OV-3 ovarian; 10 µM unless noted 109% and 106% | IGROV1 ovarian; 10 µM unless noted 98.1% and 95.9% | OVCAR-3 ovarian; 10 µM unless noted 106% and 121% | HS 578T breast; 10 µM unless noted 127% and 104% | NCI/ADR-RES ovarian; 10 µM unless noted 101% and 107%
